Measured values reported in PubChem BioAssay (EPA / NIEHS).
Records with an inconclusive call do not appear. Calls of active or inactive are those of the source. Rule for the calls, unless noted: active = hit-call score of the fitted dose curve at least 0.9, where 1 is the maximum; inactive = score below 0.9.

Columns and labels:
[1] = BSK_BT_PBMCCytotoxicity: PBMC Cytotoxicity Assessment in the BioMAP Diversity Plus: BT Assay (AID 2284225); conditions: primary human B cells with PBMC;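 note: PBMC viability measured by Alamar Blue dye reduction fluorescence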
Outline: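 PBMC (75,000/well) pretreated with compound 1 h, then activated with SEB and TSST-1 (20 ng/mL each final), incubated 90 h; Alamar Blue added 6 h, fluorescence read at 546/580 nm. Fitted relative to DMSO.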

[2] = BSK_BT_Bcell_Proliferation: Viability Assessment in the BioMAP Diversity Plus: BT Assay for B cell Proliferation (AID 2284227); conditions: primary human B cells with PBMC
Outline: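 Using a human primary B cell–PBMC co-culture, the assay measures total protein by sulforhodamine B absorbance as a gauge of proliferation after 72 h. Analysis followed the positive fitting direction with DMSO as baseline.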

[3] = read-out: Interleukin 6 (IL6), IL6 (gene 3569); test: BSK_BT_xIL6: BioMAP Diversity Plus: BT Assay for Interleukin 6 (IL6) Biomarker Activity (AID 2284228); conditions: primary human B cells with PBMC
Outline: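 Secreted IL-6 in the primary human B cell plus PBMC system, measured by Luminex at 24 h post-chemical, DMSO as baseline. Alamar Blue viability: 75,000 cells/well, chemical 1 h before SEB/TSST-1 (20 ng/mL each), 90 h, then 6 h dye.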

[4] = read-out: Interleukin 17A (IL17A), IL17A (gene 3605); test: BSK_BT_xIL17A: BioMAP Diversity Plus: BT Assay for Interleukin 17A (IL17A) Biomarker Activity (AID 2284229); conditions: primary human B cells with PBMC
Outline: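 Luminex xMAP quantification of secreted IL-17A after 24 h chemical exposure of a primary human B cell/PBMC co-culture. Signal increases fitted relative to DMSO negative control.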

[5] = read-out: Tumor necrosis factor (Homo sapiens) (UniProt P01375); test: BSK_BT_xTNFa: BioMAP Diversity Plus: BT Assay for Tumor necrosis factor alpha (TNF-alpha) Biomarker Activity (AID 2284230); conditions: primary human B cells with PBMC
Outline: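 Endpoint derived in the positive direction versus DMSO vehicle. Cells: B cells together with PBMC, exposed 24 h before TNF-alpha in the medium was read on the Luminex xMAP platform.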

[6] = read-out: Vascular cell adhesion molecule 1 (VCAM1), VCAM1 (gene 7412); test: BSK_MyoF_VCAM1: BioMAP Diversity Plus: MyoF Assay for Vascular cell adhesion molecule 1 (VCAM1) Biomarker Activity (AID 2284231); conditions: primary human lung fibroblasts
Outline: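 ELISA readout of VCAM-1 on human lung fibroblast cultures 24 hours after dosing, analyzed for signal gain relative to DMSO. Overt cytotoxicity was checked by sulforhodamine B total-protein staining in parallel cultures.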

[7] = read-out: Collagen III, COL3A1 (gene 1281); test: BSK_MyoF_CollagenIII: BioMAP Diversity Plus: MyoF Assay for Collagen III Biomarker Activity (AID 2284239); conditions: primary human lung fibroblasts
Outline: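 Collagen III biomarker quantified by ELISA in human lung fibroblast cultures 24 h after dosing. Activity fitted in the positive direction against DMSO as baseline.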

[8] = read-out: Interleukin 17F (IL17F), IL17F (gene 112744); test: BSK_BT_xIL17F: BioMAP Diversity Plus: BT Assay for Interleukin 17F (IL17F) Biomarker Activity (AID 2284243); conditions: primary human B cells with PBMC
Outline: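 Human B cells co-cultured with PBMC; secreted IL-17F quantified by LumineX xMAP 24 hours after chemical dosing. Activity fitted in the positive direction against DMSO negative control as baseline.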

[9] = read-out: Actin alpha 1 (ACTA1), ACTA1 (gene 58); test: BSK_MyoF_ACTA1: BioMAP Diversity Plus: MyoF Assay for Actin alpha 1 (ACTA1) Biomarker Activity (AID 2284244); conditions: primary human lung fibroblasts
Outline: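 Lung fibroblasts, human primary, 24 h compound exposure → a-SMA ELISA. Positive-direction fit vs DMSO control.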

[10] = read-out: Interleukin 2 (IL2), IL2 (gene 3558); test: BSK_BT_xIL2: BioMAP Diversity Plus: BT Assay for Interleukin 2 (IL2) Biomarker Activity (AID 2284245); conditions: primary human B cells with PBMC
Outline: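 B cell + PBMC co-culture (human primary), compound added, 24 h incubation; secreted IL-2 measured multiplexed on Luminex xMAP; gain-of-signal fit vs DMSO.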

[11] = read-out: Collagen IV, COL4A1 (gene 1282); test: BSK_MyoF_CollagenIV: BioMAP Diversity Plus: MyoF Assay for Collagen IV Biomarker Activity (AID 2284247); conditions: primary human lung fibroblasts
Outline: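 Steps: dose human lung fibroblasts; culture 24 h; quantify Collagen IV by ELISA; fit increase versus DMSO control. Parallel SRB total-protein staining (0.1% SRB after 10% TCA fixation, 560 nm) tracks overt cytotoxicity.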

[12] = read-out: Plasminogen activator inhibitor-1 (PAI1), SERPINE1 (gene 5054); test: BSK_MyoF_PAI1: BioMAP Diversity Plus: MyoF Assay for Plasminogen activator inhibitor-1 (PAI1) Biomarker Activity (AID 2284256); conditions: primary human lung fibroblasts
Outline: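 Human lung fibroblasts (MyoF system) were exposed to test chemicals for 24 h, then PAI-1 was quantified by ELISA. Activity was fitted in the positive (signal-gain) direction relative to DMSO vehicle as baseline.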

[13] = read-out: Interleukin-8 (IL8), CXCL8 (gene 3576); test: BSK_MyoF_IL8: BioMAP Diversity Plus: MyoF Assay for Interleukin-8 (IL8) Biomarker Activity (AID 2284261); conditions: primary human lung fibroblasts
Outline: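 IL-8 quantified by ELISA after 24 h compound exposure of primary human lung fibroblasts. SRB staining of parallel cultures flagged cytotoxicity; DMSO served as baseline.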

[14] = BSK_MyoF_SRB: Viability Assessment in the BioMAP Diversity Plus: MyoF Assay (AID 2284267); conditions: primary human lung fibroblasts;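 note: total protein by SRB absorbance in parallel cultures as cytotoxicity measure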
Outline: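 Read-out is SRB absorbance at 560 nm, reflecting total protein in parallel lung fibroblast cultures harvested 24 h after compound addition. Cells were TCA-fixed (10%) and stained with 0.1% SRB; activity is referenced to DMSO.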

[15] = read-out: Matrix Metallopeptidase 1 (MMP1), MMP1 (gene 4312); test: BSK_MyoF_MMP1: BioMAP Diversity Plus: MyoF Assay for Matrix Metallopeptidase 1 (MMP1) Biomarker Activity (AID 2284268); conditions: primary human lung fibroblasts
Outline: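 Human lung fibroblasts (MyoF system) exposed to chemical for 24 h in 96-well format; MMP1 biomarker quantified by ELISA, with activity fitted in the positive direction relative to DMSO baseline.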

[16] = read-out: TIMP metallopeptidase inhibitor 1 (TIMP1), TIMP1 (gene 7076); test: BSK_MyoF_TIMP1: BioMAP Diversity Plus: MyoF Assay for TIMP metallopeptidase inhibitor 1 (TIMP1) Biomarker Activity (AID 2284269); conditions: primary human lung fibroblasts
Outline: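 TIMP-1 levels were determined by ELISA in human lung fibroblasts treated for 24 h. DMSO served as negative control and baseline for upward curve fitting.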

[17] = biological target: Retinoic acid receptor RXR-alpha (Homo sapiens) (UniProt P19793); test: OT_NURR1_NURR1RXRa_0480: Odyssey Thera (OT) 8-hour HEK293T Protein Complementation Assay for Nurr1/retinoid X receptor (RXR) (AID 2283385; active = hit-call score of the fitted dose curve at least 0.9, where 1 is the maximum)
Chain of Retinoic acid receptor RXR-alpha (Homo sapiens) (P19793 whole entry, looked up, the tested form may be a part): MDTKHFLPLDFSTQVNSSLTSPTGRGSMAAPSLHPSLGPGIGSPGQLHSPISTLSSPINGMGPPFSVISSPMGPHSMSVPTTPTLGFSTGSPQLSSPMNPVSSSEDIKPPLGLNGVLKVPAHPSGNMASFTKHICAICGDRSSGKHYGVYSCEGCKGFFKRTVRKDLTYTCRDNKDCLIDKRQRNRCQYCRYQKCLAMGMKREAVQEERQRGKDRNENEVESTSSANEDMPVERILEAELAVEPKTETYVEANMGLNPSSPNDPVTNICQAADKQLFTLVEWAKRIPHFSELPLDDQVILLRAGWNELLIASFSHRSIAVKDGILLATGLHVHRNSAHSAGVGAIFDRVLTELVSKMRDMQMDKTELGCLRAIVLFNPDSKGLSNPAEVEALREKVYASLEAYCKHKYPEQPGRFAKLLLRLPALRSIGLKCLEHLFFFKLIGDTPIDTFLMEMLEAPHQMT
Outline: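 8 h compound exposure, HEK293T; Nurr1/RXRα fragment complementation; fluorescence intensity; positive fitting direction vs DMSO baseline.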

[18] = biological target: Retinoic acid receptor RXR-alpha (Homo sapiens) (UniProt P19793); test: OT_NURR1_NURR1RXRa_1440: Odyssey Thera (OT) 24-hour HEK293T Protein Complementation Assay for Nurr1/retinoid X receptor (RXR) (AID 2283386; active = hit-call score of the fitted dose curve at least 0.9, where 1 is the maximum)
Outline: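 Interaction of Nurr1 with RXRα brings fused reporter fragments together in human HEK293T cells, restoring a functional reporter. Fluorescence intensity is measured 24 h after chemical treatment, and values are analysed in the positive direction against DMSO.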

[19] = biological target: Estrogen receptor beta (Homo sapiens) (UniProt Q92731); test: OT_ER_ERbERb_0480: Odyssey Thera (OT) 8-hour HEK293T Protein-Complementation Assay for Estrogen Receptor-beta/-beta Homodimer (AID 2283357; active = hit-call score of the fitted dose curve at least 0.9, where 1 is the maximum;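 note: active means signal gain over DMSO baseline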)
Chain of Estrogen receptor beta (Homo sapiens) (Q92731 whole entry, looked up, the tested form may be a part): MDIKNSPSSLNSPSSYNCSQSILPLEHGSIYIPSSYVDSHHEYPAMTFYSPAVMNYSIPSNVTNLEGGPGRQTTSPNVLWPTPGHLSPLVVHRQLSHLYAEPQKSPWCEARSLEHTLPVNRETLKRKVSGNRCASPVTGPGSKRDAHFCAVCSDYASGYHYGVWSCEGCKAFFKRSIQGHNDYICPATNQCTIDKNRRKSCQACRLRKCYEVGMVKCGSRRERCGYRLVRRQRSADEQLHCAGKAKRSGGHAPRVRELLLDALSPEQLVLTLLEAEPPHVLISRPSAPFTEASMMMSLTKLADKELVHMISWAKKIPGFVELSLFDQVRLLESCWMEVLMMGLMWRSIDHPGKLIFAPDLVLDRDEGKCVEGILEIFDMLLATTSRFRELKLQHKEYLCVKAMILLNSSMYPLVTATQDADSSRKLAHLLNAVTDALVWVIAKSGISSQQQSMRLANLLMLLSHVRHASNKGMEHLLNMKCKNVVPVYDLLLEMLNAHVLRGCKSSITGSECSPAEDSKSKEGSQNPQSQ
Outline: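 Fluorescence intensity, nuclear for agonists and nuclear plus cytoplasmic for antagonists, was quantified by laser scanning cytometry versus vehicle after 8 h treatment. The cells were HEK293T stably carrying ER beta LBD fragment-complementation partners.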

[20] = ACEA_AR_antagonist_AUC_viability: ACEA Biosciences xCELLigence Real-Time Cell Analysis on Androgen Receptor Antagonism for Viability (AID 2283776; active = hit-call score of the fitted dose curve at least 0.9, where 1 is the maximum;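 note: 22Rv1 human prostate cancer cells growing on impedance electrode plates; area under impedance growth curve at 80 h after dosing as viability; hits lower the growth signal relative to DMSO meaning cytotoxicity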)
Outline: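 Viability endpoint from label-free cell-index monitoring: 22Rv1 cultures treated with an eight-point 1:4 dilution series starting at 100 uM final, AUC at 80 h fitted against DMSO.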

Measured: AC50

Chain of Tumor necrosis factor (Homo sapiens) (P01375 whole entry, looked up): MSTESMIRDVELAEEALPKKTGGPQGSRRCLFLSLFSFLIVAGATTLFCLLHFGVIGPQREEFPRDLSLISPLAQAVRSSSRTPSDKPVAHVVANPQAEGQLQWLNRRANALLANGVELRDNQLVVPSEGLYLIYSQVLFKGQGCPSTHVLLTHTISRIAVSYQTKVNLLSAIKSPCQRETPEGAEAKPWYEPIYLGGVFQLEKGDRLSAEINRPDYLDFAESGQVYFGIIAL

c1ccc(Nc2ccc3ccccc3c2)cc1
active: [2] 27.2 µM | [3] 29.9 µM | [4] 20 µM | [5] 20 µM | [6] 31.2 µM | [7] 20 µM | [8] 30.8 µM | [9] 29 µM | [10] 20 µM | [12] 31.6 µM | [14] 35.5 µM | [16] 34.4 µM
inactive: [1] | [11] | [13] | [15]

O=[N+]([O-])C=Cc1ccccc1
inactive: [15]
active: [1] 7.36 µM | [2] 6.33 µM | [3] 5.28 µM | [4] 5.44 µM | [5] 8.35 µM | [6] 11.1 µM | [7] 13.8 µM | [8] 5.05 µM | [9] 12.3 µM | [10] 6.08 µM | [11] 3.97 µM | [12] 12.3 µM | [13] 9.76 µM | [14] 20 µM | [16] 13.2 µM

CCOC(=O)COc1ccc(Cl)cc1Cl
inactive: [17] | [18]

CC(C)c1ccc(O)cc1
inactive: [18] | [20]
active: [19] 57.9 µM

COCC(=O)N(c1c(C)cccc1C)N1CCOC1=O
not listed: [17] | [18] | [19] | [20]
inactive: all other assays above

Nc1ccc(-c2ccc(N)c(N)c2)cc1N
active: [6] 20 µM | [8] 23.6 µM | [9] 20 µM
not listed: [17] | [18] | [19] | [20]
inactive: all other assays above

O=C(O)CCl
inactive: [19] | [17]

Nc1ccccc1
inactive: [17] | [18] | [20]

c1ccc2c(c1)CCCC2
inactive: [19] | [17] | [20]

C=CC(=O)OCCO
inactive: [19] | [20]

CC(C)(C)C(=O)CCl
active: [1] 12.9 µM | [6] 20 µM | [12] 32.9 µM
not listed: [17] | [18] | [19] | [20]
inactive: all other assays above

O=C1C(Cl)=C(Cl)C(=O)C(Cl)=C1Cl
inactive: [15]
active: [1] 26.4 µM | [2] 26 µM | [3] 30.3 µM | [4] 20 µM | [5] 20 µM | [6] 20.5 µM | [7] 14.4 µM | [8] 28.8 µM | [9] 23.8 µM | [10] 29.3 µM | [11] 25 µM | [12] 29.9 µM | [13] 32 µM | [14] 29.6 µM | [16] 28 µM

CC(O)CN(CC(C)O)CC(C)O (stereo not given)
inactive: [17] | [18]

CCC1CCC(=O)O1 (stereo not given)
inactive: [19] | [18] | [20]

CC(=O)c1cc2c(cc1C)C(C)(C)C(C)CC2(C)C (stereo not given)
active: [19] 5.28 µM | [17] 82.1 µM
inactive: [18] | [20]
